# Screens as filed in PubChem.
# SSB-PriA inh: K. pneumoniae PriA-SSBct interaction inhibition; AlphaScreen SSBct-PriA binding, biotinylated peptide; inhibition, % at 33 µM; actives 0.6% (n = 430,000); AID 1272365; in the data active = inhibition mostly above about 37%, no sharp cut-off; inactive = mostly below about 20%;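 note: plate controls were negative control peptide for no effect and reference peptide for full effect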
# BoNT-A LC inh2: blocks Botulinum neurotoxin A light chain protease | multiplex microsphere protease substrate cleavage, flow cytometry | inhibition, % at 10 µM | actives 0.17% (n = 360,000) | AID 588499; note: plate controls were buffer without enzyme for full effect and enzyme alone for no effect
# Autofluor counter: counter-screen for toxin protease inhibitors: compound fluorescence. compound autofluorescence counterscreen, microsphere flow cytometry; active compounds read high. fluorescence intensity (concentration not given with the values). actives 3.1% (n = 360,000). AID 624483; in the data active = fluorescence intensity above about 16000; inconclusive = no clear call, values can overlap the other calls
# BoNT F protease: inhibitors of Botulinum neurotoxin F light chain protease | Multiplex microsphere protease cleavage assay, flow cytometry | inhibition, % at 10 µM | actives 0.22% (n = 360,000); in the data active = inhibition above about 35%, passing the limit was not always enough; inconclusive = no clear call, values can overlap the other calls; note: plate controls were buffer without enzyme for full effect and enzyme alone for no effect
# Anthrax LF inh2: blocks Bacillus anthracis lethal factor protease | P15917 | multiplex microsphere protease cleavage assay, LF | inhibition, % at 10 µM | actives 0.12% (n = 360,000); note: plate controls were buffer without enzyme for full effect and enzyme alone for no effect
# * hit, by the source's call; ? = inconclusive; . = not tested or not shown; ! = not active in a repeat. Shown are actives, neighbours in structure and some others; about 3.1% of the full set was active somewhere. Cut-off read from the data, not from the text of the source, unless noted: active = inhibition above about 30%; inconclusive = no clear call, values can overlap the other calls; inactive = below that.
SMILES,SSB-PriA inh,BoNT-A LC inh2,Autofluor counter,BoNT F protease,Anthrax LF inh2
Cc1cccc(N2CCN(C(=O)CSCc3c(C)noc3C)CC2)c1C,5.8,-0.4,23925*,-1.5,0.6
COc1ccc(C(=O)OCC(=O)Nc2ccc(OC(F)F)cc2)c(OC)c1,-3.1,1.0,16151*,2.4,3.1
O=C1CC(NCc2ccccc2F)C(=O)N1c1ccccc1 (stereo not drawn),-4.1,-1.0,16529*,-1.8,-1.9
CCCN1CCN(CCCNC(=O)c2ccc3nc(N4CCCCC4)sc3c2)CC1,99.9*,-1.4,4834,-3.6,-5.7
COCCN1CCCc2ccc(NS(=O)(=O)c3cccc(C)c3)cc21,4.0,.,.,.,.
CC(=O)c1cccc(OCC(O)CN2CCN(C(=O)c3ccco3)CC2)c1 (stereo not drawn),-9.2,-2.8,3602,-9.4,-3.1
O=C1NCCN1c1ccc(Cl)cc1,31.0,.,.,.,.
Cc1ccc(-c2nc(C#N)c(N3CCCCC3)o2)cc1,86.8*!,-0.6,5617,-5.2,-7.7
N#CC(c1cccc(C(F)(F)F)c1)(c1ncc(C(F)(F)F)cc1Cl)N1CCOCC1 (stereo not drawn),-20.6,-0.4,23108*,-1.5,-6.3
CC(C)CC(C(=O)NCC1CCCO1)N(C(=O)Cn1nnc(-c2ccc(F)cc2)n1)c1ccccc1F (stereo not drawn),-1.8,-3.0,21995*,-9.1,-4.7
COc1ccc(CCNC(=O)c2[nH]nc3c2COc2ccccc2-3)cc1OC,-8.0,.,.,.,.
O=C(O)c1cccn(Cc2ccc(C(F)(F)F)cc2)c1=O,5.0,.,.,.,.
Cc1ccc(C)c(N2CCN(c3ccc(S(=O)(=O)C(C)(C)C)nn3)CC2)c1,-14.0,.,.,.,.
FC(F)(F)c1nnc2c(Sc3ccccn3)nc3ccccc3n12,-10.8,1.4,22962*,2.7,1.1
NC(=O)COc1cccc2cccnc12,4.8,14.6,16622*,12.5,-11.1
FC(F)(F)c1cc(C(F)(F)F)n2nc(-c3sccc3-n3cccc3)cc2n1,-17.3,-0.1,22337*,1.8,-4.0
CC1Cc2ccccc2N1CC(=O)c1c(N)n(Cc2ccccc2)c(=O)n(C)c1=O (stereo not drawn),6.8,-1.9,3216,-6.8,-2.3
Cc1cc(C(=O)N2CCN(S(C)(=O)=O)CC2)sc1-c1ccccc1,-13.3,0.5,9585,3.2,-1.2
C1=C(c2sc3ccccc3c2-c2ccc(OCCN3CCOCC3)cc2)CCCC1,41.3*,-0.5,3907,-5.0,-8.5
Oc1cc(Cl)c2ncccc2c1,32.5,.,.,.,.
CCN(CC)c1ccc(NC(=O)Nc2cccc(C(C)=O)c2)cc1,36.9,4.7,19762*,-13.2,-9.5
COc1cc(CNCCc2c[nH]c3ccccc23)ccc1OCc1ccc(F)cc1,39.7*,0.2,2582,-6.2,-7.1
COc1cc(C2C(=C(O)c3ccc(OCC(C)C)cc3)C(=O)C(=O)N2CCN(C)C)ccc1O (stereo not drawn),-7.1,.,.,.,.
CCCCOC(=O)CCn1[nH]c(=O)c2ccccc2c1=O,-15.1,-0.8,22758*,0.4,-2.3
CCCC(=O)Nc1ccc2c(c1)C(=O)CC(c1cc(OC)c(OC)c(OC)c1)O2 (stereo not drawn),-10.0,.,.,.,.
SMILES,SSB-PriA inh,BoNT-A LC inh2,Autofluor counter,BoNT F protease,Anthrax LF inh2
Cc1ccc(S(=O)(=O)N2CCCC2C(=O)N(C)Cc2cccs2)cc1 (stereo not drawn),-11.1,?,19722*,1.3,-0.5
COCCNS(=O)(=O)c1ccc(F)c(OC)c1,3.0,0.3,10708,-1.9,-3.1
CC(=NS(=O)(=O)c1ccc(C)cc1)N1CCN(S(=O)(=O)c2ccccc2)C1,0.1,.,.,.,.
CCOC(=O)c1sc(NC(=O)CS(=O)(=O)c2ccc(Cl)cc2)nc1C,-7.0,.,.,.,.
CC(=O)N1CCc2c(sc(NC(=O)Cc3ccccc3)c2C(N)=O)C1,115.4*,-1.0,6231,-2.4,5.5
O=C(Nc1c(C(=O)N2CCCC2)cnn1-c1ccccc1)c1cccc(F)c1,-9.8,?,21118*,-3.7,1.5
CC1SC(c2cccc(Cl)c2)NC1=O (stereo not drawn),1.7,-0.6,24188*,-2.5,1.5
CC(=O)OCC(=O)c1c[nH]c2ccccc12,-0.5,0.0,5991,-6.2,-2.8
CC(=O)Nc1ccc2c(c1)CN(C(=O)c1ccccc1)CC2,0.0,.,.,.,.
COC(=O)c1ccc(NC(=O)COc2ccc(S(=O)(=O)N3CCCCC3)cc2)cc1,-14.8,2.1,23051*,1.9,2.5
CC(CN1CCOCC1)OC(=O)c1ccccc1 (stereo not drawn),2.8,?,3519,?,-3.9
O=c1c(O)c(-c2cccs2)oc2ccccc12,-30.8,31.4*,7327,2.8,0.9
CC(C)CNC(=O)c1ccccc1NC(=O)c1ccc(CSc2ccccc2)cc1,-6.2,0.2,2358,-4.4,-2.2
Cc1nc(-n2cccc2)sc1C(=O)NCc1ccccc1-c1ccsc1,-15.0,.,.,.,.
CCOc1ccccc1NC(=O)c1cc(Cl)ccc1NC(=O)c1ccco1,0.2,8.2,17027*,10.9,-12.1
O=C(O)CCCC(=O)OCCc1cc2ccccc2c(=O)o1,-4.8,-0.2,4112,-9.0,-3.9
NS(=O)(=O)c1ccc(C(=O)Nc2cnc(N3CCCC3)nc2)cc1,-6.0,.,.,.,.
O=C(Oc1ccc(Cl)cc1)N1CCOCC1,-10.5,0.3,3275,12.6,15.2
O=S1(=O)N=C(Nc2nncs2)c2ccccc21,-0.9,?,22257*,2.6,-4.1
N#Cc1c(NC(=O)c2ccc3ccccc3c2)sc2c1CCCCC2,10.0,.,.,.,.
COCCSc1ccccc1C(=O)NCc1ccc(S(N)(=O)=O)cc1,-14.2,?,23008*,1.9,0.2
CCCCOC(=O)c1ccc(NC(=O)c2cc3nc(C)ccc3o2)cc1,-13.0,.,.,.,.
c1ccc2c(c1)nnn2-c1ncnc2sc3c(c12)CCCC3,-27.1,-1.9,23314*,-3.4,-0.4
CCCn1nnnc1NC(=O)COc1ccc(Cl)c(C)c1,1.3,-0.9,2528,0.3,0.9
COc1cc(/C=C2/CC/C(=C/c3ccc(O)c(OC)c3)C2=O)ccc1O,3.3,14.2,3855,-19.8,-4.9
Fc1ccc(-c2c[nH]c(=S)n2Cc2ccccc2)cc1,8.3,-0.6,4348,-1.2,-3.1
O=C(NCc1ccc(F)cc1)c1cc(-c2ccco2)on1,-1.8,-3.2,23399*,-5.6,-1.8
Cc1cc(C(=O)N2CCN(c3ncccn3)CC2)sc1-c1ccccc1,-6.4,?,24354*,-4.4,-1.5
COc1ccc(C2=Nn3c(nnc3-c3cccnc3)SC2)cc1,-6.0,0.1,9427,-4.0,1.3
